The values that follow come from PubChem BioAssay (NCATS).

Each structure is given as a SMILES string. “And” between values parts separate entries of the source, which are not always exact repeats. Identical values can stand only once. Records with an inconclusive call do not appear. A number with no mark means an inactive call. The source made the active and inactive calls. Unless noted, calls follow the shape of the dose curve; as a rule, active = well fitted curve in the direction sought with a large enough effect; inconclusive = small, poorly fitted or top-dose-only effect, or another doubt; inactive = no such curve, though single readings can be large; an effect the other way counts as inactive or inconclusive.

Test [1] deals with Rap guanine nucleotide exchange factor 4 (Homo sapiens) (UniProt Q8WZA2). The test is described as follows: Confirmatory qHTS for antagonist of cAMP-regulated guanine nucleotide exchange factor 4 (EPAC2) (AID 1645885). Also: potency is read from the fitted curve at half-maximal effect; nearly all actives have a fitted effect of over 25% in size. On the technique in general: Quantitative high-throughput screening tests each substance at several concentrations.
Sequence of Rap guanine nucleotide exchange factor 4 (Homo sapiens) (Q8WZA2 whole entry, looked up): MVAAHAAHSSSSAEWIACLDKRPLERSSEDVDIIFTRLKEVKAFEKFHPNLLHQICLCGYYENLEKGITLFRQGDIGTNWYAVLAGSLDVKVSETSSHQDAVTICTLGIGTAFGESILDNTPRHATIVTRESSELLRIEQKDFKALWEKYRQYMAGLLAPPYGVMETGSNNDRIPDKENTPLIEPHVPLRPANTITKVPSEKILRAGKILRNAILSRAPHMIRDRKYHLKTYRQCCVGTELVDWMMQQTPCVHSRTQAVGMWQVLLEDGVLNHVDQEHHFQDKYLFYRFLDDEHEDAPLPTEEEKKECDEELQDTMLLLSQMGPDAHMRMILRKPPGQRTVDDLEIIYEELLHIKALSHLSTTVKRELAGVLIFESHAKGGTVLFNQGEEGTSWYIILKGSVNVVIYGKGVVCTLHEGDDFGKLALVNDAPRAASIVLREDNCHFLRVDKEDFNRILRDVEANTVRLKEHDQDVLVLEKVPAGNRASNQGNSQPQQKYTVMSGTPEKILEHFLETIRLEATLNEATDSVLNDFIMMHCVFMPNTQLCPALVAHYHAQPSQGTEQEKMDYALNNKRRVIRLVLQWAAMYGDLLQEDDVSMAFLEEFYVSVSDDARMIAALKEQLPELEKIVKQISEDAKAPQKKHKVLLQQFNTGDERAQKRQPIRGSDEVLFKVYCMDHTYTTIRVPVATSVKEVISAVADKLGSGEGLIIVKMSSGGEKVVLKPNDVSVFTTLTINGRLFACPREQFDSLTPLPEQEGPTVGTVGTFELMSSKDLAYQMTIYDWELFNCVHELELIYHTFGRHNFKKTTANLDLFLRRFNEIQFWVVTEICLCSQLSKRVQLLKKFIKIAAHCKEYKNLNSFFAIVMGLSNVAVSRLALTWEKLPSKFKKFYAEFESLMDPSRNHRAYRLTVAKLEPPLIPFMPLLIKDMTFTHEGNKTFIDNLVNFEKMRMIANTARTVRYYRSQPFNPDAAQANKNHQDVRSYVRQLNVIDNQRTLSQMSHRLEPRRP
Test [2] can be described thus: NCATS anti-infectives library activity on HEK293 viability as a counter-qHTS vs the C. elegans viability qHTS (AID 1745854).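 Also: HEK293 cells exposed to compounds for 24 hr before the viability read; % is scaled to controls: 0 for no effect and ±100 for the full control effect.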 The gist of the method:
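Counter-screen for cytotoxicity: HEK293, 24 hr, 37C, compounds up to 41.7 uM final (a dilution series, 1:5). Readout CellTiter-Glo luminescence, 10 min RT. Digitonin control, 83.3 uM final.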

Test [3] is described as follows: qHTS for differential inhibitors of proliferation of Plasmodium falciparum line 7G8 (AID 1815).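 Also: parasite growth measured after three days of incubation.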 Also: potency is read from the fitted curve at half-maximal effect.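 As to activity change, negative = inhibition: plate controls were vehicle wells for no effect and reference inhibitor wells for full effect.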
Test [4] is described as follows: qHTS for differential inhibitors of proliferation of Plasmodium falciparum line GB4 (AID 1816).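 Also: parasite growth measured after 72 h incubation.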 Also: potency is read from the fitted curve at half-maximal effect.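 As to activity change, negative = inhibition: 0% = vehicle DMSO and -100% = reference inhibitor.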 The conditions noted are these: Potency: Plasmodium falciparum GB4 proliferation inhibition.
A short description of test [5]: qHTS for differential inhibitors of proliferation of Plasmodium falciparum line D10 (AID 1877).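 Also: parasites grown with compound for 72 h before DNA staining.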 Also: potency is read from the fitted curve at half-maximal effect.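 As to activity change, negative = inhibition: plate controls were vehicle wells for no effect and reference inhibitor wells for full effect.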
Test [6] deals with RecQ-like DNA helicase BLM (Homo sapiens) (UniProt P54132). The test is described as follows: qHTS Validation Assay for Inhibitors of Bloom's syndrome helicase (BLM) (AID 2364).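 Also: plate controls were DMSO vehicle for no effect and enzyme-free control for full effect.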 Summed up: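 BLM 50 nM in 25 mM Tris-HCl pH 8.0, 5 mM NaCl, 2 mM MgCl2, 1 mM DTT, 0.01% Tween-20, 2.5 ug/ml poly(dI-dC); 15 min cpd preinc, RT. Start: 200 nM forked DNA + 2 mM ATP (final). TAMRA read, 2 reads 2 h apart.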
Sequence of RecQ-like DNA helicase BLM (Homo sapiens) (P54132 whole entry, looked up): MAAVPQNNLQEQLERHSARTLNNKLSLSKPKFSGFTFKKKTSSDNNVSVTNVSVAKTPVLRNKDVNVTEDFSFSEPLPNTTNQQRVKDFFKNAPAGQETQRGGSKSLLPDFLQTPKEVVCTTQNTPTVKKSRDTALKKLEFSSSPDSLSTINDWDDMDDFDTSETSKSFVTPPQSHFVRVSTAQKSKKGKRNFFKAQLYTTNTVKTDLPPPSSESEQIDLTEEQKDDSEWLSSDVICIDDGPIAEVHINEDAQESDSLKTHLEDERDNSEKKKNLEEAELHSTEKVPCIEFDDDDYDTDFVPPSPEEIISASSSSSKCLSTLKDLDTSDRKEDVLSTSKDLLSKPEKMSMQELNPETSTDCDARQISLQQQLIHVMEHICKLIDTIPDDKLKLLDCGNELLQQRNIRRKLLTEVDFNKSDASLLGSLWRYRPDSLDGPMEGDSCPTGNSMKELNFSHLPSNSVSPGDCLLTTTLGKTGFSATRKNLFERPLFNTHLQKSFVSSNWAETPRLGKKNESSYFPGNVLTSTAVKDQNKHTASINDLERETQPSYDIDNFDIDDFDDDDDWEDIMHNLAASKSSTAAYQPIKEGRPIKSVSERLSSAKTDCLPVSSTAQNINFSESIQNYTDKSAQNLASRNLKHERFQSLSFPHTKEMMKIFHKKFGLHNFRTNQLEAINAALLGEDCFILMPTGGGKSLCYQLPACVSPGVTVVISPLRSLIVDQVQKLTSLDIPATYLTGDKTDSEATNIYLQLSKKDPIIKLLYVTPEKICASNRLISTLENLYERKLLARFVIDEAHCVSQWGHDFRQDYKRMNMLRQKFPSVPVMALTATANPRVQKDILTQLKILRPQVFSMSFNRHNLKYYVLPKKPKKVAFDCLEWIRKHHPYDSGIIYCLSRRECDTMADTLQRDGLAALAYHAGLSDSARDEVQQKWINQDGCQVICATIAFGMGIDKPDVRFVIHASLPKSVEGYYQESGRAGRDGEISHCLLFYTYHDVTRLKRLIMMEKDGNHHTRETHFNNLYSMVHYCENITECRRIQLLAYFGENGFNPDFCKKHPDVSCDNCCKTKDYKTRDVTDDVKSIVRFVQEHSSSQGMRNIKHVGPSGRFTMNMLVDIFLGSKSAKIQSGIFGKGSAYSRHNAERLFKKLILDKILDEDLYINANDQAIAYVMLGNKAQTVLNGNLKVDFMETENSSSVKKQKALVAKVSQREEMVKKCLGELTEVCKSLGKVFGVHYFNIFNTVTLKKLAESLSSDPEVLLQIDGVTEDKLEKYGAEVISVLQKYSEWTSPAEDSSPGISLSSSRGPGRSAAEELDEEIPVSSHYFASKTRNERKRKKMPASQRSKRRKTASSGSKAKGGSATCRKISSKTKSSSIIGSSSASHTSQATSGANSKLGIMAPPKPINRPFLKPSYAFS

A short description of test [7]: Validation screen for small molecules that induce DNA re-replication in SW480 colon adenocarcinoma cells (AID 504364). Also: 0% is about no effect. The gist of the method: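 Image-based qHTS: compounds were incubated with SW480 cells for 48 hr, nuclei stained with Hoechst, and per-nucleus fluorescence intensity scanned to flag cells with excess DNA content.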
Test [8] in a line: qHTS Assay for Modulators of Human Peripheral Myelin Protein 22 (PMP22) Expression/Activity (AID 1967; active = well fitted curve in the direction sought with a large enough effect in the signal ratio; the % refers to the signal ratio;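 also: 0% = untreated cells and 100% end not stated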). The gist of the method:
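Mouse MSC80 Schwann cells carrying Pmp22 promoter–green click beetle luciferase plus EF-alpha–red luciferase control, dosed 24 h at 37 °C. Dual-filter luminescence, overlap-corrected; %Activity from green/red ratio normalised to untreated cells, concentration-response curves fitted.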

Test [9] is described as follows: Quantitative high throughput screen for delayed death inhibitors of the malarial parasite plastid, 48 hour incubation (AID 488752). Also: nearly all actives have a fitted effect of over 65% in size. Also: potency is read from the fitted curve at half-maximal effect. As to activity change, negative = inhibition: % is scaled to controls: 0 for no effect and ±100 for the full control effect. The gist of the method: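 First, compound was pinned into RPMI 1640 medium containing 0.5% Albumax. Next, reporter-parasite-infected erythrocytes were added to 2% hematocrit and 0.1% parasitemia. After 48 h at 37 C under 5% CO2, luciferase detection reagent was added and luminescence read.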

Test [10] addresses Cytochrome P450 2C9 (Homo sapiens) (UniProt P11712). Briefly: qHTS Assay for Inhibitors and Substrates of Cytochrome P450 2C9 (AID 883). Also: nearly all actives have a fitted effect of over 60% in size. Also: potency is read from the fitted curve at half-maximal effect. As to activity change, negative = inhibition: % is scaled to controls: 0 for no effect and ±100 for the full control effect. The gist of the method:
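CYP2C9 deoxyluciferin hydroxylation, 37C, 60 min with NADPH regeneration; 10nM enzyme, 100uM Luciferin-H (KM). Glo detection reagent stopped reaction; luminescence normalized to sulphaphenazole (57uM) full inhibition.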

The target of test [11] is Glutathione peroxidase 1 (Homo sapiens) (UniProt P07203). The test is described as follows: Primary qHTS Assay for Inhibitors of Recombinant Selenoprotein Glutathione Peroxidase 1 (GPX1) (AID 1845191). Also: nearly all actives have a fitted effect of over 65% in size. As to activity, negative = inhibition: % is scaled to controls: 0 for no effect and ±100 for the full control effect. As to conditions: outcome: dose series up to 48.8 µM unless noted. The gist of the method:
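GPX1 10 nM, GR 100 nM, GSH 1 mM, NADPH 0.5 mM, CHP 0.5 mM (final). 30-min cpd preincubation, RT. Ex340/Em450 read t=0, t=15 min.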

In test [12] the target is Phospholipid hydroperoxide glutathione peroxidase GPX4 (Homo sapiens) (UniProt P36969). The test is described as follows: Primary qHTS Assay for Inhibitors of Recombinant Selenoprotein Glutathione Peroxidase 4 (GPX4) (AID 1845192). Also: % is scaled to controls: 0 for no effect and ±100 for the full control effect; nearly all actives have a fitted effect of over 65% in size. The conditions noted are these: outcome: dose series up to 50 µM unless noted. Summed up:
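qHTS, GR-coupled: GPX4 200 nM + cpd 30 min RT → GSH 1 mM, NADPH 0.5 mM, GR 100 nM → CHP 0.5 mM start; fluor 340/450 at t0 and t15 min; no-enzyme wells as control.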

Test [13] can be described thus: qHTS profiling for inhibitors of Plasmodium falciparum proliferation (AID 504749).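 Also: 0% = DMSO vehicle and full inhibition = artemisinin control; nearly all actives have a fitted effect of over 60% in size.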 As to conditions: P. falciparum in erythrocytes, SYBR Green DNA, 72 h. The gist of the method:
(§1)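 Quantitative HTS: compounds pinned into medium, infected erythrocytes added (0.3% parasitemia, 2.5% hematocrit), 72 h culture at 37 C under 5% CO2. Saponin/Triton lysis with SYBR Green I, overnight RT, then fluorescence read.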

The test system of the next test is AS120. The description is as above. The conditions noted are these: P. falciparum in erythrocytes, SYBR Green DNA, 72 h; series mostly up to 28.7 µM. Summed up: as §1
Another test concerns ATS189. The test is described as above. As to conditions: P. falciparum in erythrocytes, SYBR Green DNA, 72 h; series mostly up to 12.8 µM. Summed up: as §1
The test system of another test is CP191. The test is described as above. The conditions noted are these: P. falciparum in erythrocytes, SYBR Green DNA, 72 h; series mostly up to 12.8 µM. Summed up: as §1
The next test deals with CP203. The description is as above. The conditions noted are these: P. falciparum in erythrocytes, SYBR Green DNA, 72 h; series mostly up to 12.8 µM. The gist of the method: as §1
Another test has as its system CP291. The description is as above. The conditions noted are these: P. falciparum in erythrocytes, SYBR Green DNA, 72 h; series mostly up to 12.8 µM. Summed up: as §1
For the next test, the system named is DFO2036. Described as above. The conditions noted are these: P. falciparum in erythrocytes, SYBR Green DNA, 72 h; series mostly up to 12.8 µM. Summed up:
as §1

In a further test the test system is TAB113. The description is as above. As to conditions: P. falciparum in erythrocytes, SYBR Green DNA, 72 h; series mostly up to 12.8 µM. The gist of the method: as §1
[14] abbreviates: at 28.7 µM (top of the series), parasite line A.
[15] abbreviates: at 28.7 µM (top of the series), parasite line B.

Sequence of Glutathione peroxidase 1 (Homo sapiens) (P07203 whole entry, looked up): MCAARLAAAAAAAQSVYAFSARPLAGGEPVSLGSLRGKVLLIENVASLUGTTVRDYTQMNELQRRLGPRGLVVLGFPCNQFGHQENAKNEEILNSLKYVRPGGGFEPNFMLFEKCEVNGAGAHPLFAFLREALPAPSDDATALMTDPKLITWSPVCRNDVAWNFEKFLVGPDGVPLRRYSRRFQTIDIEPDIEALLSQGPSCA
Sequence of Cytochrome P450 2C9 (Homo sapiens) (P11712 whole entry, looked up): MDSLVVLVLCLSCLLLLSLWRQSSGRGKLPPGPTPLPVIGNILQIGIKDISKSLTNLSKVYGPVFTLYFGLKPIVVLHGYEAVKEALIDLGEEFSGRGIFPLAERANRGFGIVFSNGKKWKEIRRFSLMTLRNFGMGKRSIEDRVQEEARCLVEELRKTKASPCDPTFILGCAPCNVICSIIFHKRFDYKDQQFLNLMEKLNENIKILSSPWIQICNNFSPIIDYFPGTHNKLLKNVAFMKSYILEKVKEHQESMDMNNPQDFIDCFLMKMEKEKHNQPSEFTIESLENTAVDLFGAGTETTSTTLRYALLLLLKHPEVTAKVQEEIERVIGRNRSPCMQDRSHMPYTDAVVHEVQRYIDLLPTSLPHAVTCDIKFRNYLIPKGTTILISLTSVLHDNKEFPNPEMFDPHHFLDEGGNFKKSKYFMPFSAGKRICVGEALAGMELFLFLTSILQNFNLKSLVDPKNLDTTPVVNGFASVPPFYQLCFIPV
Sequence of Phospholipid hydroperoxide glutathione peroxidase GPX4 (Homo sapiens) (P36969 whole entry, looked up): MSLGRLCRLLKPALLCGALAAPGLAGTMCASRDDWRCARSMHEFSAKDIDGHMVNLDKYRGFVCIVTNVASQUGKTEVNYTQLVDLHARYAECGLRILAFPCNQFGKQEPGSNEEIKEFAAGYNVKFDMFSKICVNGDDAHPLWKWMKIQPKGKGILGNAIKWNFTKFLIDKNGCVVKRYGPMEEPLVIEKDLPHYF

On to `C=C[C@](C)(O)CCC1C(=C)CC(OC(C)=O)C2C(C)(C)CCCC12C` (stereo partly drawn), for which, in [1], the Potency is 11.1 µM (active).
On to `COc1ccc(-c2cc(=O)c3c(OC)c(OC)c(OC)c(OC)c3o2)cc1OC`, for which the compound was called inactive in test [2].
As for `CN1CCc2c(cc(O)c(O)c2Cl)C(c2cccc(Cl)c2)C1` (stereo not drawn), the Potency is 5.01 µM (active) in test [3], 5.01 µM (active) in [4] and 10 µM (active) in test [5]. For the same compound, the compound was called inactive in test [6] and in [7].
Consider `CNC(=O)[C@H]1O[C@@H](n2cnc3c(N)ncnc32)[C@H](O)[C@H]1O`, for which the Potency entry in [3], in [4], in [5] and in test [9] was “inactive” each time. Besides, the compound was called inactive in test [8] and in [7].
Consider `CN(C)CCCO[C@H]1C([C@H](O)CO)O[C@@H]2OC(C)(C)O[C@@H]21` (stereo partly drawn), for which the Potency entry in [3], in test [4], in test [5] and in test [9] was “inactive” throughout. The call in test [8], in [6] and in test [7] was inactive.
With `C[C@@H](Oc1ccc(Oc2cnc3ccc(Cl)cc3n2)cc1)C(=O)O`, the Potency result in test [5] and in test [9] was “inactive” in each case. Also, the result in [6] was inactive.
For `COc1ccc2c(c1)[C@@]1(C)CCC[C@](C)(CO)C1CC2` (stereo partly drawn), in test [1], the Potency was 39.3 µM (active).
On to `COC(=O)c1c(C)c2c(c(C)c1O)OC(=O)c1c(C)c(Cl)c(O)c(Cl)c1O2`, for which the Potency in test [1] is 2.48 µM (active) and 2.21 µM (active).
The same measure, in the same setting: the same measure for `CC1(C)[C@@H](O)CC[C@]2(C)C3C(=O)C=C4C5C[C@@](C)(C(=O)O)CC[C@]5(C)CC[C@@]4(C)[C@]3(C)CC[C@@H]12` (stereo partly drawn): 5.55 µM (active).
`Nc1ncnc2c1nc(Br)n2C1O[C@H]2COP(=O)(O)O[C@@H]2C1O` (stereo partly drawn): in test [4], the Potency was 12.6 µM (active). Moreover, the result in [6] and in test [7] was inactive. The Potency entry in test [9] was “inactive”.
`CCCC1O[C@@H]2C[C@H]3[C@@H]4CCC5=CC(=O)C=C[C@]5(C)C4[C@@H](O)C[C@]3(C)[C@]2(C(=O)CO)O1` (stereo partly drawn): the Potency in [3] is 2.24 µM (active); in [4], 3.16 µM (active); in [5], 11.2 µM (active); in test [9], 10.4 µM (active). Moreover, the call in test [7] was inactive.
As to `CC(C)=CCC/C(C)=C/CC/C(C)=C/CC/C(C)=C/CC/C(C)=C/CC/C(C)=C/CC/C(C)=C/CC/C(C)=C/CC/C(C)=C/CO`, in test [2], the compound was classed as inactive.
On the same count and under the same terms, the same measure for `COc1cc2c3cc1Oc1c(OC)c(OC)cc4c1[C@@H](Cc1ccc(O)c(c1)Oc1ccc(cc1)C[C@@H]3N(C)CC2)N(C)CC4`: “inactive”.
As for `COc1cc(C)c(C(=O)Oc2cc(C)c(C(=O)O)c(O)c2C)c(OC)c1C`, the Potency in test [1] is 49.4 µM (active).
Regarding `Nc1ncnc2c1ncn2[C@@H]1O[C@H](COP(=O)(O)OP(=O)(O)OP(=O)(O)OP(=O)(O)OC[C@@H]2O[C@H](n3cnc4c(N)ncnc43)[C@@H](O)[C@@H]2O)[C@H](O)[C@H]1O`, the result in test [8], in test [6] and in test [7] was inactive. The Potency entry in test [9] was “inactive”.
With `COc1ccccc1CNc1ncnc2ccc(-c3ccccc3OC)cc12`, the Potency in [10] was 0.794 µM (active).
In the case of `Cc1ccccc1-c1nc(N2CCOCC2)c2ccccc2n1`, the activity change, negative = inhibition in test [10] is 14.3% [at 2.29 µM].
In the case of `COc1ccccc1-c1ccc2ncnc(NCc3ccccc3)c2c1`, the Potency in test [10] is 0.501 µM (active).
Still for that read-out and setting: as for `COc1cccc(-c2ccc3ncnc(NCCc4c[nH]c5ccc(OC)cc45)c3c2)c1`, the figure is 0.398 µM (active).
For `C[N+](C)(C)CC(O)CC(=O)O` (stereo not drawn), the result in test [11] and in test [12] was inactive. Moreover, the figures for the activity, negative = inhibition in [13] (setting [14]) and in test [13] (setting [15]) were 14.7% and 11.5%, respectively. For the same compound, the Potency entry in the test with AS120, with ATS189, with CP191, in the test on CP203, with CP291 and in the test on DFO2036 was “inactive” in each case. For the same compound, the Potency result in the test with TAB113 is “inactive”.
For the compound `C#C[C@]1(O)CCC2C3CCC4=C(CCC(=O)C4)C3CC[C@@]21C` (stereo partly drawn), the result in test [11] was inactive.
Consider `CC(C)N1CCN(c2ccc(OC[C@@H]3CO[C@@](Cn4cncn4)(c4ccc(Cl)cc4Cl)O3)cc2)CC1`, for which the outcome in test [11] and in test [12] was inactive. Besides, the activity, negative = inhibition in test [13] (at 12.8 µM (top of the series), parasite line A) is 5.81%. Moreover, the Potency result with AS120, in the test on ATS189, with CP191, with CP203, in the test with CP291 and with DFO2036 was “inactive” throughout. Also, in the test with TAB113, the Potency result is “inactive”.
For the compound `O=C(Cc1cccs1)NC1C(=O)N2C(C(=O)[O-])=C(C[n+]3ccccc3)CSC12` (stereo not drawn), the outcome in [12] was inactive. The activity, negative = inhibition was 4.33% in test [13] (setting [14]) and -24.5% in test [13] (setting [15]). Besides, the Potency result in the test with AS120, in the test on ATS189, in the test with CP191, in the test with CP203, in the test on CP291 and in the test with DFO2036 was “inactive” in each case. In addition, the Potency result with TAB113 is “inactive”.
